Out of some 360,000 compounds screened, about 11,000 (3.1%) were called active. A call without a number means that no potency is given here. Inconclusive results (about 4%) are left out. Calls come from the whole dose curve; as a rule, active = well fitted inhibition curve with a large enough effect; inconclusive = small, poorly fitted or top-dose-only effect; inactive = no such curve, though single readings can be large or run the other way. For the sample, actives were picked, then their nearest neighbours and some compounds at random.
What follows are compounds tested against Schistosoma mansoni thioredoxin glutathione reductase (TGR) (UniProt Q962Y6) (assay: qHTS Assay for the Inhibitors of Schistosoma Mansoni Peroxiredoxins). Settings: purified TGR, DTNB reduction, TNB absorbance 405 nm; series mostly up to 114 µM.
How it was run: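 TGR 20 nM + NADPH 100 uM (dispensed conc.), cpd preinc 15 min RT; start with NADPH (500 uM addition) then DTNB (15 mM addition). Kinetic TNB absorbance, 405 nm filter. Four-parameter Hill fit across titration.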
Note: nearly all actives have a fitted effect of over 60% in size.
Potency is the fitted concentration of half-maximal effect.

SMILES | Potency
COc1ccc(CNC(=O)c2cc3c(=O)[nH]c4ccccc4c3s2)cc1 | inactive
COc1cccc(-c2nc(CS(=O)(=O)CC(=O)N3CCN(c4cc(C)ccc4C)CC3)c(C)o2)c1 | inactive
CN(C)CC1CCCCC1=O (stereo not drawn) | 11.2 µM (active)
O=S(=O)(Nc1ncccn1)c1ccc(NS(=O)(=O)c2cccc(Cl)c2Cl)cc1 | inactive
CCOC(=O)COc1cc(OCC(=O)OCC)c2c(=O)cc(-c3ccccc3)oc2c1 | inactive
COc1cc(Br)cc(/C=N/c2ncn[nH]2)c1O | inactive
CC(=O)Nc1ccc(N2C(=O)C3C4C=CC(CC4)C3C2=O)cc1 (stereo not drawn) | inactive
S=C(NCC1CCCO1)N1CCN(c2ccc(Cl)c(Cl)c2)CC1 (stereo not drawn) | inactive
COC(=O)c1ccc(-c2noc(CN(Cc3ccccn3)CC3CCCO3)n2)cc1 (stereo not drawn) | inactive
CCC(C)NC(=O)Cn1c(=O)n(-c2ccc(Cl)cc2)c(=O)c2c3c(sc21)CCCC3 (stereo not drawn) | inactive
Cn1cncc1COC(=O)c1ccc(Cl)cc1 | inactive
COc1ccc(-c2nc3ccc(C(=O)NCc4ccc(C)cc4)cc3nc2-c2ccc(OC)cc2)cc1 | inactive
Cc1cc(NC(=O)CS(=O)(=O)c2cn(C)c3ccccc23)no1 | 28.2 µM (active)
O=C(NCc1ccccc1Cl)C(=O)NCC1CCCN1S(=O)(=O)c1cccs1 (stereo not drawn) | inactive
C/C(=N/Nc1nc(-c2ccccc2)c(CC(=O)O)s1)c1ccccc1 | 0.316 µM (active)
CCN1CC(CN(C)Cc2nc(-c3ccc(Cl)cc3)no2)CC1=O (stereo not drawn) | inactive
CCOc1ccc(CNC(=O)CCc2c(C)nn(-c3ccc(N4CCCCC4)nn3)c2C)cc1 | inactive
O=C(C1=C[C@H](c2coc3ccccc3c2=O)C[C@H](OCc2ccc(CO)cc2)O1)N1CCN(Cc2ccccc2)CC1 | inactive
COc1ccccc1NC(=O)c1cc(Cl)nnc1Cl | inactive
CCOC(=O)c1c(NC(C)=O)c2c3c(sc2n1Cc1c(C)cc(C)cc1C)CCCC3 | inactive
Cn1c(=O)c2c(nc(SCC(=O)Nc3ccc(F)cc3)n2Cc2ccc(Cl)cc2)n(C)c1=O | inactive

SMILES | Potency
CCOc1ccc(NC(=O)Cn2c(=O)n(CCCC(=O)NCc3ccc4c(c3)OCO4)c(=O)c3ccccc32)cc1 | inactive
Oc1c(Br)cc(/C=N/NC(=S)NCC2CCCO2)cc1Br (stereo not drawn) | 2.51 µM (active)
O=C(Nc1c(C(=O)N2CCN(c3ccc(F)cc3)CC2)oc2ccccc12)c1ccco1 | inactive
COc1ccc2c(c1)Cc1sc(NC(=O)c3ccccc3Br)nc1-2 | inactive
CCOC(=O)c1ccc(COC(=O)c2cc(=O)[nH]c3ccccc23)o1 | inactive
S=C(NCCc1ccccc1)NCC1CCCO1 (stereo not drawn) | inactive
CCOc1ccc(C2c3[nH]c4ccccc4c3CCN2Cc2cccn2-c2ncccn2)cc1 (stereo not drawn) | inactive
COc1ccc(OC)c(-c2csc(-c3c(N)c(C(=O)c4ccccc4)n4ccccc34)n2)c1 | inactive
CCCCNc1ccc(-c2nc(-c3ccncc3)no2)cc1[N+](=O)[O-] | inactive
COc1ccc(C(=O)NC(=S)NC2CCCCC2)cc1 | 1.41 µM (active)
NC(=O)CSc1oc(-c2cccs2)nc1S(=O)(=O)c1ccccc1 | inactive
O=C(NCc1ccccc1)C1=C[C@@H](c2ccc(C(F)(F)F)cc2)C[C@@H](OCc2ccc(CO)cc2)O1 | inactive
Cc1ccc(S(=O)(=O)c2nc(-c3cccs3)oc2NCc2cccnc2)cc1 | inactive
Cc1ccc(S(=O)(=O)NCC(C)NS(C)(=O)=O)cc1 (stereo not drawn) | inactive
COc1ccc(Cl)cc1-n1c(CCC(=O)O)ccc1-c1ccc(C)cc1 | 39.8 µM (active)
Cc1ccccc1-c1nc2cc(NC(=O)c3cccc(OCCC(C)C)c3)ccc2o1 | inactive
Cc1cc2cc(CNC(=O)c3cccs3)ccc2[nH]1 | 31.6 µM (active)
CCN(CC(=O)Nc1ccc(Cl)c(S(=O)(=O)N(C)C)c1)Cc1nc2ccccc2c(=O)[nH]1 | 39.8 µM (active)
O=C(CC1N=C2c3ccccc3N=C(SCc3ccc(F)cc3)N2C1=O)NCc1cccs1 (stereo not drawn) | inactive
CCOC(=O)C1(Cc2ccccc2C)CCCN(C(=O)CCc2c(C)noc2C)C1 (stereo not drawn) | inactive
COc1ccc(Cl)cc1S(=O)(=O)N1CCC(c2ccncc2)CC1 | inactive

SMILES | Potency
O=C(/C=C/c1ccco1)NC(=S)Nc1ccccc1Br | 35.5 µM (active)
CCOC(=O)c1ccc(NC(=O)c2ncn(-c3ccccc3)n2)cc1 | inactive
Cc1ccc(CNC(=O)CCc2c(C)nc3nc(CNC(=O)OC(C)(C)C)nn3c2C)cc1 | inactive
CCSc1nc(C)c(CCOc2cccc(C)c2)c(=O)[nH]1 | inactive
NC(=O)CSc1nc2c(oc3ccccc32)c(=O)n1Cc1ccccc1 | inactive
O=C(NCC(c1ccc2c(c1)OCO2)N1CCN(c2ccccc2)CC1)C(=O)Nc1ccccc1F (stereo not drawn) | inactive
CN1c2ccc(Cl)cc2-c2nc(SCC(=O)Nc3cc(F)ccc3F)ncc2S1(=O)=O | inactive
NC1=NC(c2cc(F)cc(F)c2)n2c(nc3ccccc32)N1 (stereo not drawn) | inactive
C#CCNC(=O)C1=C[C@@H](c2ccccc2)[C@H](CCCO)[C@@H](OCC)O1 | 35.5 µM (active)
COc1ccc(NS(=O)(=O)c2ccc(NC(=S)NC(=O)CC(C)C)cc2)cc1 | inactive
O=C(CCc1nc(CN2CCN(S(=O)(=O)c3ccc(Br)cc3)CC2)no1)N1CCCCC1 | inactive
CC(C)NS(=O)(=O)c1ccc(NC(=O)c2cccnc2)cc1 | inactive
CNC(=S)N/N=C/c1ccc(OCc2ccccc2)c(Br)c1 | inactive
COc1cc(OC)cc(C(=O)Nc2c(C(=O)Nc3ccc(F)cc3)oc3ccccc23)c1 | inactive
Cc1ccc(-c2ccc(CCC(=O)O)n2-c2ccc(C(N)=O)cc2)cc1 | 12.6 µM (active)
O=C(COC(=O)[C@H](Cc1ccccc1)NC(=O)c1cccs1)Nc1cc(F)ccc1F | inactive
CCOc1ccccc1NC(=O)CSc1ncc(S(=O)(=O)c2ccc(C(C)(C)C)cc2)c(=O)[nH]1 | inactive
CCOc1cccc(NC(=O)c2ccc(F)c(S(=O)(=O)N(CC)c3cccc(C)c3)c2)c1 | inactive
Cc1ccc(CNC(=O)CCS(=O)(=O)c2ccc3c(c2)CC(C)N3C(=O)C2CC2)o1 (stereo not drawn) | 44.7 µM (active)
c1ccc(C2c3[nH]c4ccccc4c3CCN2Cc2cccn2-c2cccnc2)nc1 (stereo not drawn) | 15.8 µM (active)
CCNC(=S)Nc1cccc(Cl)c1C | inactive
